From PubChem BioAssay
A number with no mark means an inactive call. The source made the active and inactive calls.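 The calls were made as follows: active = z-score of at least 1.8 in each of two replicates, scored against plate mean and spread of sample wells; inactive = the rest.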

Experiment: viability rescue of complex I mutant cybrids, primary screen, cell-based, galactose medium, ATP luminescence (AID 1645843);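 also: positive z means more ATP and so rescue of galactose-driven cybrid death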
Details: complex I mutant cybrid cells, 72 h, stronger effect = higher value
CCCCCN1C(=O)C2(CCN(C(=O)N3CCCC3)CC2)Nc2ccccc21 gave a z-score of -1.2.
O=c1c2ccc(C(F)(F)F)cc2ncn1CCC1CCCCN1C1CCCC1 (stereo not given) gave a z-score of -0.69.
COc1cc(C)c(CNC(C)CCCC(C)(C)O)c(C)c1C (stereo not given) showed a z-score of -0.435.
For FC(F)(F)c1cccc(Cc2noc(CCCN3CCCCC3)n2)c1, the z-score was 0.61.
With Cc1ccc(C(=O)N2CCNC(=O)C2Cc2ccccc2)c(F)c1 (stereo not given) the z-score was -0.535.
For O=C(Nc1nc(-c2ccccc2)ns1)N1CCN(C2CCCCC2)C(=O)C1, the z-score was -0.54.
Cc1ccc2nc(-c3cnc(CCC(C)C)nc3)c(C)c(C(=O)N(C)C)c2c1 showed a z-score of -0.51.
For CCCn1nc(NC(=O)Cn2ccc(-c3ccc(F)cc3)n2)c2ccccc21, the z-score was -1.28.
C=C1C2(C(=O)N3CCC(c4cccc(OC)c4OC)C3)CCC(C2)C1(C)C (stereo not given) gave a z-score of 1.19.
CC(C)C1C(=O)N(C)CCN1C(=O)Nc1nc(-c2ccccc2)ns1 (stereo not given) showed a z-score of -0.345.
With O=C1NCCN(C(=O)c2ccc(Cl)c(F)c2)C1Cc1ccccc1 (stereo not given) the z-score was -0.565.
With Cc1cccc(-n2cc(CN(C)C(=O)C(=O)c3ccco3)cn2)c1 the z-score was 0.6.
Cc1cc(NC(=O)CCC2CC2)n(C(C)C)n1 gave a z-score of -0.44.
For OCCCCCNc1nccc(-c2cnn(-c3ccccc3F)c2)n1, the z-score was -0.905.
COc1ccc(CN2CCN(c3nccc(-c4c(C)nn(C)c4C)n3)CC2=O)cc1 showed a z-score of 1.14.
Cc1nnc(NC(=O)N2CCCN(c3ccncc3C)CC2)s1 showed a z-score of -0.57.
For COc1ccccc1N1CCN(C(=O)Nc2n[nH]c(Cc3ccccc3)n2)CC1, the z-score was -0.935.
Cc1nsc(NC(=O)N2CCCC(C)(CO)C2)n1 (stereo not given) showed a z-score of -0.515.
Molecule Cc1nn(C)c(C)c1-c1ccnc(NCc2ccc3nsnc3c2)n1 has a z-score of -0.665.
Cc1nn(C)cc1-c1ccnc(N2CCCC(c3nc4c(C)cccc4[nH]3)C2)n1 (stereo not given) showed a z-score of -1.2.
CCn1c(C)nc2cc(OC3(C(=O)O)CCCCC3)ccc21 gave a z-score of -0.565.
CCn1ncc2[nH]c(-c3c(OC)ccc4ccccc34)nc21 gave a z-score of 0.04.
For O=C(C1CCCCCC1)N1CCC(n2cc(-c3ccccc3)nn2)CC1, the z-score was -0.495.
With CC(Cc1cccnc1)n1cnc2sc3c(c2c1=O)CCCCC3 (stereo not given) the z-score was 0.91.
For CCCC[C@@H]1C[C@@H]1C(=O)N1CCC(n2cc(C3CCCCC3)nn2)CC1, the z-score was 1.86.
In the case of O=C(Nc1ccncc1)c1ccc2c(c1)OCCO2, the z-score is reported as 0.445.
Work on O=C(C1CCCCCC1)N1CCC(Cn2cc(CCCO)nn2)CC1 yielded a z-score of -0.325.
C=C1C2(C(=O)N3CCC(CCN4CCCC4=O)CC3)CCC(C2)C1(C)C (stereo not given) showed a z-score of -0.41.
Molecule Fc1ccc(-n2cc(-c3ccnc(NCc4cnc5ccccn45)n3)cn2)cc1 has a z-score of -0.035.
Molecule Cc1cc(C(=O)N2CCCC(C)C2)c2ccc(C)c(C)c2n1 (stereo not given) has a z-score of -0.505.
With O=C(C1CCCCCC1)N1CCC(n2cc(C3CCCCC3)nn2)CC1 the z-score was 2.69 (active).
With c1ccc(-c2nc3c(cnn3C3CCCCC3)[nH]2)c(Cn2cccn2)c1 the z-score was 0.525.
CC(C)CC1(CO)CCCN(C(=O)c2cccc(C#CC(C)(C)O)c2)C1 (stereo not given) showed a z-score of -0.79.
Work on c1nc(-c2ccc3c(c2)OCCO3)c2sccc2n1 yielded a z-score of 0.225.
CCCN1CCC(NCC(CC)(CC)CCC#N)CC1 gave a z-score of -0.565.
For CCC1(CC)CC1C(=O)N1CCCCC1CCn1ccnc1C (stereo not given), the z-score was -0.475.
CCn1nc(CC(C)C)cc1C(=O)N1CCC(n2cc(C(C)(C)O)nn2)CC1 showed a z-score of -0.53.
CC(Oc1ccc2c(c1)OCO2)C(=O)N1CCCCC1CCN1CCCC1=O (stereo not given) showed a z-score of 1.73.
For Cc1sc2ccccc2c1-c1ccn(CC(=O)Nc2ccnn2C(C)C)n1, the z-score was -0.855.
With Cc1ccc2c(C(=O)N3CCCC3c3nc(C)no3)cc(-c3cnn(C)c3)nc2c1 (stereo not given) the z-score was -0.585.
